Assay results reported in PubChem BioAssay (NCATS).
Inconclusive results are not listed. Where a call stands in place of a potency, no number is given. Calls of active or inactive are those of the source. The call rests on the fitted dose curve; in most records, active means well fitted cell-killing curve with a large enough effect; inconclusive means small, poorly fitted or top-dose-only effect; inactive means flat fitted curve, though single readings scatter. Numbered stars: 1 amine (or outer) side, 2 acyl side, 3 side chain; on linkers, the order of the positions; unused ones are H or OH. Square brackets hold non-standard residues; d marks the D form. Peptide text beside a SMILES is read from it. * marks the point of attachment. ξ: configuration not given here. X4 = O=C(C1CC2(c3ccc(O)cc3)c3ccccc3NC2N1[*:1])[*:2]; ξW = NC(Cc1c[nH]c2ccccc12)C(=O)O; ξY = NC(Cc1ccc(O)cc1)C(=O)O; Octanoyl = CCCCCCCC(=O)*
Potency means the concentration at half of the fitted maximal effect.

Experiment: KB-8-5-11 Cancer Cell Toxicity qHTS against the NCATS CANVASS Library (AID 1347364); further: nearly all actives have a fitted effect of over 75% in size
Conditions: KB-8-5-11 MDR cells viability, CellTiter-Glo, 72 h; series mostly up to 46.1 µM
Excerpt: Natural products and their derivatives continue to be wellsprings of nascent therapeutic potential. However, many laboratories have limited resources for biological evaluation, leaving their previously isolated or synthesized compounds largely or completely untested. To address this issue, the Canvass library of natural products was assembled (https://tripod.nih.gov/canvass), in collaboration with academic and industry researchers, for quantitative high-throughput screening (qHTS) across a diverse set of cell-based and biochemical assays. The pure (>85% purity by liquid chromatography/mass spectrometry [LC/MS]) Canvass library of 346 natural products were submitted by 45 academic laboratories and companies around the world. We collected pure natural products to circumvent deconvolution and structure elucidation due to time and resource limitations. The library was formatted into 1536-well plates and evaluated in 50 qHTS (in an 11-pnt concentration series) bioassays with broad scope of disease-relevant mechanisms. The resulting data set from 50 different assays was then systematically analyzed to identify overall trends and specific natural products with interesting biological activities. Reported herein are the results of each individual qHTS and their corresponding assay protocol. […] National Center for Advancing Translational Sciences (NCATS), Rockville, MD National Institute of Health (NIH), Bethesda, Maryland
Cancer Cell Toxicity qHTS protocol 1. In a 1536 well, tissue culture treated white solid bottom plates (Corning 7494), 5 uL of KB-8-5-11 cell solution (final concentration of 500 cells / well) was dispensed using the Multidrop Combi dispenser (Thermo Fisher Scientific) into columns 3-48, rows 1-32. DMEM + 10% FBS + 100 U/mL penicillin / 100ug/mL streptomycin media solution was dispensed into column 1-2, row 1-32 also using the Multidrop Combi dispenser. For follow-up confirmation, KB 8-5-11 was also plated in medium supplemented with 1uM tariquidar. 2. Control and Compounds were pin transferred (~23nL volume) to the assay plates via Wako Pin-tool (Wako Automation, Richmond VA) equipped with a 1536 pin head. The compounds were transferred to columns 5-48 resulting in a final concentration ranging from 0.17 nM to 103 uM. Dose response titration of Bortezomib was pin transferred into column 3, rows 1-32 (2mM; 1:2 dilution; 16 points; n = 2) resulting to a final concentration range of 0.3nM - 9.2uM. 3. The assay plates were further incubated in the at 37C, 5% CO2, 95% Rh for 72 hr. 4. After incubation, 2.5uL of CellTiter-Glo reagent (Promega) was added to the assay plates (column 1-48, rows 1-32) using the Multidrop Combi dispenser. 5. The assay plates were incubated at room temperature for 10 minutes. 6. Luminescence signal was acquired via the ViewLux plate reader (PerkinElmer) using a clear emission filter, 1 sec exposure, and 1x binning settings.
For `C[C@]12CC[C@]3(C1)[C@H](CC2=O)CC(OC(=O)c1ccccc1)[C@H]1[C@@](CO)(C(=O)O)CCC[C@@]13C` (stereo not given in full), the Potency was “inactive”.
For `CN1C(=O)[C@]23SS[C@@]1(C)C(=O)N2[C@H]1Nc2ccccc2[C@]1(c1c[nH]c2ccccc12)[C@@H]3O`, the Potency was 2.35 µM (active).
With `CCC1=C2CCCN3C(=O)O[C@H]([C@H]1OC(C)=O)[C@H]23` the Potency was “inactive”.
For `CS/C=C/C(N)=O`, the Potency was “inactive”.
In the case of `O=C(O)[C@@]12CO[C@@]3(O)C4CCN(CC[C@H]31)[C@H]4c1c2[nH]c2ccccc12`, the Potency is reported as “inactive”.
For `OCc1ccc2ocnc2c1`, the Potency was “inactive”.
With `O=C(O)CC1OCc2c(O)cccc21` (stereo not given) the Potency was “inactive”.
With `C=C[C@@]1(C)CC[C@@H]([C@H](C)C(=O)/C=C/C(C)C)O1` the Potency was “inactive”.
In the case of `CC(=O)NC[C@@H]1O[C@H](CC/C=C(C)/C(C)=C/C=O)[C@H](C)C[C@H]1O`, the Potency is reported as “inactive”.
In the case of `O=C(O)CC1OC(=O)c2c(O)cccc21` (stereo not given), the Potency is reported as “inactive”.
With `C=C1C[C@@]23C=CC(=O)[C@@](C)(CCC(=O)Nc4c(O)ccc(C(=O)O)c4O)C2C[C@@H]1C(O)C3` (stereo not given in full) the Potency was “inactive”.
In the case of `C=CC(C)(C)C(=O)[C@@H](C)[C@@H]1CC[C@](C)(C=C)O1`, the Potency is reported as “inactive”.
For `C[C@@H]1O[C@@H](O[C@@H]2[C@@H](O)[C@H](O[C@@H]3[C@@H](O)[C@@H](O)C(O[C@H]4[C@H](OC(=O)[C@]56CCC(C)(C)C[C@H]5C5=CCC7[C@@]8(C)C[C@H](O)[C@H](O[C@@H]9C[C@H](CO)[C@@H](O)[C@H](O)[C@H]9O)[C@@](C)(CO)C8[C@H](O)C[C@@]7(C)[C@]5(C)CC6)OC[C@H](O)[C@@H]4O)O[C@H]3C)OC[C@H]2O)[C@H](O)[C@H](O)[C@H]1O` (stereo not given in full), the Potency was “inactive”.
With `C[C@@]12CCC[C@@](C)(C(=O)O)[C@H]1C[C@@H](O)[C@]13C[C@H]4C[C@H](O[C@@]4(C)C1)[C@@H]23` the Potency was “inactive”.
For `CNc1ccc(Cl)cc1C(=O)OC[C@]1(C)[C@H]2CC[C@]3(C)[C@@H](C[C@@H](OC)[C@H](C)[C@H]3C3=C(O)C(=O)OC3O)[C@]2(C)CC[C@H]1O` (stereo not given in full), the Potency was “inactive”.
With `C[C@@H]1C(=O)[C@]23CC[C@H]1C[C@]21O[C@H]2C(C)(C)C=CC(=O)[C@@]23COC1=O` the Potency was “inactive”.
For `C=C1[C@H]2CC[C@@]3(C=CC(=O)[C@@](C)(CCC(=O)Nc4c(O)ccc(C(=O)O)c4O)C3C2)[C@H]1O` (stereo not given in full), the Potency was “inactive”.
For `COc1cc(O)c2c3c(c(O)cc(C)c13)C(=O)OC2`, the Potency was “inactive”.
With `C=C1C[C@@]23C=CC(=O)[C@@](C)(CCC(=O)Nc4c(O)ccc(C(=O)O)c4O)C2C[C@@H]1CC3` (stereo not given in full) the Potency was “inactive”.
For `CCCCCCCCCCCCCCC[C@H](O)C[C@@H](O)C[C@@H](O)C[C@@H](O)C[C@@H](O)C[C@H]1CC=CC(=O)O1`, the Potency was 6.62 µM (active).
For `C/C1=C/[C@@H](C)[C@H](O)C/C=C/CC/C=C/C(=O)O[C@@H]1[C@H](C)C(=O)/C=C/CC1CC(=O)NC(=O)C1`, the Potency was “inactive”.
For `C[C@@H](CCC[C@]1(C)C(=O)C=C[C@]23C[C@H]4C[C@H](O[C@@]4(C)C2)C31)C(=O)N[C@@H](CO)C(=O)O` (stereo not given in full), the Potency was “inactive”.
In the case of `CC[C@H](C)[C@H](NC(=O)C(Cc1ccc(O)cc1)NC(=O)C(Cc1c[nH]c2ccccc12)NC(=O)[C@H](C)N)C(=O)N1C(C(=O)NC(Cc2ccc(O)cc2)C(=O)O)CC2(c3ccc(O)cc3)c3ccccc3NC12` (stereo not given in full) (H-A[ξW][ξY]I[X4][ξY]-OH), the Potency is reported as “inactive”.
With `C[C@@H]1O[C@@H](Oc2c(-c3ccc(O)cc3)oc3cc(O)cc(O)c3c2=O)[C@H](O)[C@H](O)[C@H]1O` the Potency was “inactive”.
With `O=C1c2c(O)cc(O)cc2O[C@@H](c2ccc(O)cc2)[C@@H]1c1c(O)cc(O)c2c(=O)cc(-c3ccc(O)c(O)c3)oc12` the Potency was “inactive”.
With `CCCCCCCC(=O)N[C@@H](CC(C)C)C(=O)N[C@H](C=O)CCC(=O)O` (Octanoyl-Leu-Glu-aldehyde) the Potency was “inactive”.
In the case of `C=C1/C=C\C(CCC)=C\c2csc(n2)C(C)NC(=O)C[C@@]2(CC(=O)O)CCC(=C)[C@H](C1)S2` (stereo not given in full), the Potency is reported as “inactive”.
In the case of `C[C@@H]1O[C@H](c2c(O)cc(O)c3c(=O)cc(-c4ccc(O)cc4)oc23)[C@H](O)[C@H](O)[C@H]1O`, the Potency is reported as “inactive”.
With `C=C1C(=O)C[C@H]2C[C@@H]1[C@]2(C)CCC=C(C)C` the Potency was “inactive”.
With `COc1ccc(CCCc2cc(O)c(OC)c(O)c2)c(O)c1O` the Potency was “inactive”.
For `O=C1CC(c2cc(O)cc(O)c2)Oc2cc(O)ccc21` (stereo not given), the Potency was “inactive”.
With `C=C1C[C@@]23C=CC(=O)[C@@](C)(CCC(=O)Nc4c(OC5O[C@H](CO)[C@@H](O)[C@H](O)[C@H]5O)ccc(C(=O)O)c4O)C2C[C@@H]1CC3` (stereo not given in full) the Potency was “inactive”.
With `C[C@@]12C[C@@H](C[C@H]3C(=O)O[C@@H](c4ccoc4)[C@H](OC(=O)c4ccccc4)[C@@H]31)OC2=O` the Potency was “inactive”.
For `C/C=C/C(=O)[C@@H](C)C1=CC(=O)C2=C(O[C@@]34CC[C@H](O)C(C)(C)[C@@H]3CC[C@H](C)[C@@]4(C)C2)C1=O`, the Potency was 14.8 µM (active).
In the case of `CN1C(=O)C2C(N=CN2C)N(C)C1=O` (stereo not given), the Potency is reported as “inactive”.
For `C1=C2CCCN[C@@H]2[C@@H]2CCN3CCCC[C@@H]3[C@H](C1)C2`, the Potency was “inactive”.
With `COc1cc(/C=C2/C(=O)N(c3ccc(O)cc3C(=O)O)[C@H](c3ccc(O)c(OC)c3)C2C(=O)Nc2ccc(O)cc2C(=O)O)ccc1O` (stereo not given in full) the Potency was “inactive”.
With `CC1C(=O)C23CCC1C[C@@]21O[C@H]2C(C)(C)C=CC(=O)[C@@]23COC1=O` (stereo not given in full) the Potency was “inactive”.
With `C=C(NC(=O)c1csc(-c2nc3c(cc2O)-c2nc(cs2)C(=O)NC(C(C)O)C(=O)N/C(=C(\C)O)c2nc(cs2)C(=O)NC2c4nc(cs4)C(=O)NC(COC(=O)c4c5c6c(cccc6n4O)COC(=O)[C@@H](OC4C[C@](C)(O)[C@H](N(C)C)[C@H](C)O4)C2OC5)c2nc-3cs2)n1)C(N)=O` (stereo not given in full) the Potency was “inactive”.
In the case of `CC(O)/C=C/C1(O)C(C)(C)CC(O)CC1(C)O` (stereo not given), the Potency is reported as “inactive”.
